# Assay outcomes (PubChem BioAssay)
# Sampled rows, rich in hits. Any-hit rate of the full collection: about 2.3%.
# 5HT1a ag = activates the human 5-HT1a serotonin receptor. 0.56% of 65,000 active. activation, % at 10 µM. P08908. CHO 5-HT1a Ga15 NFAT-bla reporter, FRET ratio; 0% basal, 100% maximal reference agonist;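 active means activation above the screen-wide mean activation plus 3 SD, cut at about 19% in these data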;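 further: 0% = DMSO wells and 100% = 5-CT at EC100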
# mHtt clearance = mutant huntingtin protein clearance. HeLa Exon1htt(103Q)mCFP, aggregate imaging; zero = plate's median compound well. inhibition, % at 1.5 µM. 0.42% of 47,000 active. AID 853;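 active means inhibition of aggregate fluorescence above about 70%, also judged a hit by eye on the cell image, limit read from the data, passing the limit was not always enough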;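 further: cells exposed to compound for three days before fixation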
# 5-HT1A blocker = 5-HT1a (human) receptor antagonism | P08908 | CHO 5-HT1a Ga15 NFAT-bla reporter, antagonist mode | inhibition, % at 10 µM | 0.68% of 62,000 active | AID 612;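 active means inhibition above the mean of all tested compounds plus 3 SD, cut at about 43% in these data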;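 further: receptor stimulated by 5-CT agonist at 100 nM near EC80; beta-lactamase reporter measured by ratiometric fluorescence of a cleavable substrate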
# 5HT1E ag = agonists of human 5-HT1E serotonin receptor; 0.69% of 65,000 active; CHO 5-HT1E Ga15 NFAT-bla reporter, FRET; 0% DMSO wells, 100% control agonist wells; P28566; AID 574; activation, % at 6 µM;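 active means activation above a set limit, the screen-wide mean activation plus 3 SD, cut at about 8.5% in these data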;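 further: 100% = positive control agonist at 1 µM giving full maximal response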
# Target sequence (P28566 whole entry, looked up): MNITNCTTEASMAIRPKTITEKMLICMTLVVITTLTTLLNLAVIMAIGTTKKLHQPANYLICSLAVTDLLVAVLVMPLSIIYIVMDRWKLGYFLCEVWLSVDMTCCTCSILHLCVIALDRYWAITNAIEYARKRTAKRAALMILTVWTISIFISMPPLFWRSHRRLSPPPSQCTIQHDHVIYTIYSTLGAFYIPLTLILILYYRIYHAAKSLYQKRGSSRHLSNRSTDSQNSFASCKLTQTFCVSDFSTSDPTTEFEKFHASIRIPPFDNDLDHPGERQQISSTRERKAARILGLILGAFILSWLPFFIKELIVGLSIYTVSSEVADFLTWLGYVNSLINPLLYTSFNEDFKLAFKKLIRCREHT
# 5HT1E antag = blocks the human 5-HT1E serotonin receptor; P28566; CHO 5-HT1E Ga15 NFAT-bla reporter, FRET, antagonist; inhibition, % at 6 µM; 0.99% of 65,000 active;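 active means inhibition above a set limit, the mean inhibition across every tested compound plus 3 SD, cut at about 29% in these data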;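 further: signal is the 460 over 535 nm emission ratio of beta-lactamase substrate; 0% = agonist plus DMSO wells and 100% = wells without agonist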
# * marks the source's active call; other numbers are inactive results; nt = not tested or not shown.
SMILES,5HT1a ag,mHtt clearance,5-HT1A blocker,5HT1E ag,5HT1E antag
CCOc1cccc2cc(-c3csc(NC(=O)CCC(=O)N4CCN(C)CC4)n3)c(=O)oc12,-0.4,nt,-0.6,-0.8,3.4
Cc1cc(C)cc(OCC(=O)Nc2cccc(-c3nnc(-c4ccco4)o3)c2)c1,19.6*,-60.4,-12.2,0.3,-8.5
Cc1ccc(CN2CCNC(=O)C2CC(=O)O)cc1 (stereo unspecified),-0.1,nt,-14.7,1.2,8.9
C=CCc1ccccc1OCC(O)CN(C(C)C)C(C)C (stereo unspecified),-1.6,nt,12.8,19.3*,-1.1
O=C(Nc1nnc(-c2ccccc2)o1)c1nc2ccccc2s1,1.5,nt,32.4,1.9,-9.5
O=c1nc(-c2ccccc2)c2cc(Cl)ccc2[nH]1,-1.5,-41.8,-6.1,0.3,0.6
CC(=O)Nc1ccc(NC(=O)c2cc(C)nn2-c2ccccc2)cc1,-1.7,28.1,-8.7,-0.4,4.7
O=C(Nc1ccc(N2CCOCC2)cc1)Nc1ccc2nc(-c3ccco3)c(-c3ccco3)nc2c1,-0.5,-38.9,40.2,0.4,67.3*
CC(=O)c1cc2c(cc1NC(=O)c1cc(C)nn1-c1ccccc1)OCO2,24.4*,nt,16.7,0.7,9.2
O=C(NCc1ccco1)Nc1ccc2nsnc2c1,-2.2,-8.2,59.2*,-1.3,14.1
O=S(=O)(c1ccc(Oc2ccc(S(=O)(=O)N3CCOCC3)cc2)cc1)N1CCOCC1,-0.7,nt,-11.6,-0.5,6.6
c1ccc(CCn2c(C3CC3)nc3ccccc32)cc1,nt,-7.7,nt,nt,nt
COc1ccc(OCCn2cc(/C(N)=N/O)c3ccccc32)cc1,nt,5.6,nt,nt,nt
COc1ccc(S(=O)(=O)n2nc(-c3cc(OC)c(OC)c(OC)c3)cc2N)cc1OC,0.0,nt,-16.5,-0.3,-2.6
COc1ccc(OC)c(NC2c3ccccc3C(=O)N2c2cccnc2)c1 (stereo unspecified),-0.7,nt,12.1,0.1,9.9
c1csc(-c2csc3nc(CN4CCOCC4)nc(NCc4ccc5c(c4)OCO5)c23)c1,-0.9,nt,51.6*,-0.3,6.9
O=C(NCc1ccco1)c1cccc2c1C(=O)N(C1CCCCC1)C2,1.8,nt,13.8,0.7,30.2*
O=C(NCc1ccco1)C1CCN(S(=O)(=O)Cc2ccccc2)CC1,nt,20.3,nt,nt,nt
Cc1c(/C=N/n2cnnc2)c2ccccc2n1CCOc1ccc(Cl)cc1,3.0,nt,-7.0,0.8,33.0*
CC(=O)Nc1nc(=O)c2ccccc2s1,-5.5,nt,47.3*,-0.7,-10.0
Cc1c[nH]c2cccc(OCC(O)CNC(C)(C)C)c12 (stereo unspecified),-3.3,-26.9,82.5*,1.7,0.8
CC(c1cccnc1)N(CCN(C)C)C(=O)Nc1ccc(Cl)cc1 (stereo unspecified),nt,-320.3,nt,nt,nt
CCOc1ccc(CCNS(=O)(=O)c2cnc[nH]2)cc1OCC,0.6,nt,-0.6,-0.5,31.3*
Cc1ccc(C)c(N2CCN(C(=O)Cn3c(=O)[nH]c4ccsc4c3=O)CC2)c1,nt,1.2,nt,nt,nt
Cn1c(=O)cc(OCC(=O)NCCCN2CCN(c3ccccc3F)CC2)c2ccccc21,4.8,nt,60.8*,5.7,1.8
SMILES,5HT1a ag,mHtt clearance,5-HT1A blocker,5HT1E ag,5HT1E antag
Cc1nc(NCCCn2ccnc2)c2oc3ccccc3c2n1,-0.3,9.1,22.1,-1.1,32.5*
C=CCSc1nc(N)c(C#N)c(-c2ccccc2)c1C#N,-1.1,nt,7.2,-1.0,40.7*
c1ccc(CSCc2cn3ccsc3n2)cc1,-2.7,36.7,-2.8,-0.3,-10.9
CC(C)(C)NCC(O)COc1ccccc1C(=O)CCc1ccccc1 (stereo unspecified),nt,-30.2,nt,nt,nt
COc1ccc(-c2nnc(SCc3ccccc3F)o2)cc1OC,-1.4,nt,9.7,-0.3,29.9*
O=S(=O)(NC(=NC1CCCC1)C(F)(F)F)c1ccccc1,-1.6,nt,-0.9,0.5,-4.7
CCCCN(C)CCNC(=O)Cn1ncc2c(=O)oc3ccc(C)cc3c21,-0.9,nt,0.9,10.3*,-10.3
Cc1ccc(OCCn2cc(/C(N)=N/O)c3ccccc32)cc1C,4.1,7.8,42.1,1.4,35.7*
Cn1cccc1Cc1nnc(SCC(=O)Nc2ccc(Cl)cc2)n1-c1ccc(F)cc1,-0.4,nt,8.0,0.9,3.8
O=C(c1ccc(CS(=O)(=O)c2cccc(C(F)(F)F)c2)o1)N1CCN(c2ccccn2)CC1,-2.2,nt,2.9,-0.4,15.1
CN(C)CCCC1(c2ccc(F)cc2)OCc2cc(C#N)ccc21 (stereo unspecified),-1.0,nt,nt,0.7,-12.2
CCCn1c2ccccc2c2nc3ccccc3nc21,4.1,nt,13.4,0.1,22.8
CCOC(=O)c1cccc(NS(=O)(=O)c2ccc(NC(C)=O)cc2)c1,nt,37.0,nt,nt,nt
CC(=O)c1ccc(N2CCC(c3cc(-c4ccc(Cl)cc4Cl)n[nH]3)CC2)c([N+](=O)[O-])c1,nt,-6.3,nt,nt,nt
CN(CCNC(=O)c1ccc(N2CCCC2=O)cc1)CCc1ccccc1,0.6,nt,4.0,0.6,-8.2
COC(=O)c1cc(Br)c(=O)n(CC(C)C)c1,0.4,59.0,0.2,9.5*,-5.0
CCC(C)[C@H](NC(=O)NCc1cccc(OC)c1)C(=O)O (stereo partly specified),-0.5,nt,-1.0,-0.1,0.5
CCOc1ccccc1NC(=O)c1ccccc1-c1nc(-c2ccccc2)no1,2.2,-29.3,45.6*,0.7,-13.8
Clc1ccc2nc(N3CCNCC3)nc(-c3ccccc3)c2c1,54.7*,nt,nt,14.5*,-4.0
CCOC(=O)c1c(NC(=O)c2nn(CC)cc2Br)c(C#N)cn1-c1ccccc1,1.4,-4.0,18.0,-0.1,40.0*
O=C(O)CC1C(=O)NCCN1Cc1ccc(F)c(F)c1 (stereo unspecified),-5.2,nt,-12.7,22.3*,-4.0
CCOC(=O)c1oc2ccccc2c1NC(=O)COC,-2.5,nt,1.8,-0.1,23.9
CC1=CC(C)(C)Nc2ccc(OC(=O)c3cccnc3)cc21,16.8,5.5,25.8,4.2,30.4*
COCCNC(=O)COc1cc(=O)n(C)c2ccccc12,-2.8,14.2,3.2,2.4,5.2
CCC(=O)c1ccc(OCC(O)CN2CCN(C(c3ccccc3)c3ccccc3)CC2)cc1 (stereo unspecified),nt,24.7,nt,nt,nt
Cc1cc(C)nc(N2CCCC(C(=O)NCC(c3ccccc3)c3ccccc3)C2)n1 (stereo unspecified),nt,88.5*,nt,nt,nt
Cn1c2ccccc2c2cnn(CC(=O)N3CCN(c4ncccn4)CC3)c(=O)c21,-1.8,nt,13.3,-0.7,11.5
CCOC(=O)N1CCC(N2C(=O)c3ccc(C(=O)NC4CCCCCC4)cc3C2=O)CC1,-2.1,nt,10.5,-0.1,-1.9
Cc1ccc(N2C(=O)CC(N3CCN(C4CCc5ccccc5C4)CC3)C2=O)cc1 (stereo unspecified),20.1*,nt,13.7,-0.4,8.8
COC(=O)c1cc(C(=O)OC)cc(N2C(=O)CC(NNC(=O)c3ccccc3Br)C2=O)c1 (stereo unspecified),nt,84.9*,nt,nt,nt
